Test results reported in PubChem BioAssay.
Records with an inconclusive call do not appear. Activity calls are given as the source filed them.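 Rule for the calls, unless noted: active = GFP response, as percent of the DMSO control, above the screen-wide mean plus 3 SD, about 139; inconclusive = no response measured because the compound's own fluorescence interfered; inactive = the rest.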

Assays:
[1] = yeast TOR pathway RPL19A-GFP modulators, primary screen, cell-based, S. cerevisiae, multiplex flow cytometry (AID 1862; in the data active = percent of DMSO control GFP below about 86%;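 note: lower values mimic rapamycin by blocking the RPL19A rise seen in DMSO cells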); settings: S. cerevisiae RPL19A-GFP strain, flow cytometry fluorescence, 3 h; at 10 µM; stronger effect = lower value
[2] = modulators of MEP2-GFP levels in yeast, primary screen, S. cerevisiae, multiplex flow cytometry (AID 1867);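 note: median GFP channel fluorescence of barcode-gated MEP2-GFP cells measured by flow cytometry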; settings: S. cerevisiae MEP2-GFP strain, 3 h, at 10 µM, stronger effect = higher value, 100% means same as DMSO wells
[3] = modulators of CIT2-GFP expression in yeast, primary screen, S. cerevisiae, GFP fusion, multiplex flow cytometry (AID 1870;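 active = percent response above a set limit, the screen-wide mean plus 3 SD, cut at about 130% in these data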;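 note: barcoded CIT2-GFP strain pooled with four other GFP strains with rapamycin as positive control; median GFP fluorescence per well over plate mean of DMSO wells so 100% = DMSO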); settings: 3 h, at 10 µM, stronger effect = higher value
[4] = modulators of LAP4-GFP expression in yeast, primary screen, S. cerevisiae, multiplex flow cytometry (AID 1873;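 active = GFP signal, as percent of the solvent control, above the screen mean plus 3 SD, about 149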); settings: 3 h, at 10 µM, stronger effect = higher value
[5] = modulators of AGP1-GFP expression in yeast TOR pathway, primary screen, cell-based, multiplex flow cytometry, S. cerevisiae (AID 1887;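 active = GFP signal above the screen-wide mean plus 3 SD, that is over about 124.5% of the solvent control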;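 note: AGP1-GFP fusion strain of S. cerevisiae within a five-strain barcoded multiplex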); settings: 3 h, at 10 µM, stronger effect = higher value
[6] = inhibitors of CD8+ T cell-vesicle binding, pilot screen, LFA-1/ICAM-1 modulator project, MLPCN validation set, flow cytometry (AID 2523;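 active = response below a set limit, under 55% cells CD8-positive and vesicle-bound, and CD8 cells' 90th-percentile brightness under 279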;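 for vesicle binding response: mean PE anti-B7-1 fluorescence of CD8+ cells relative to row control; 100% = QL9-loaded vesicles with DMSO vehicle in the same plate row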); settings: 2C mouse CD8+ T cells, at 7 µM, stronger effect = lower value; double positive events: measured here: CD8+/vesicle+ event percentage
[7] = molecular target: Integrin beta-1 (Homo sapiens) + Integrin alpha-4 (Homo sapiens) (UniProt P13612+P05556); assay: inhibition of HUTS-21 binding to VLA-4, pilot screen, VLA-4 allosteric modulator project, U937 cells, HUTS-21 mAb, flow cytometry, validation set (AID 2674;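 active = inhibition above 50%, about 3 SD of the validation set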;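 note: antibody binding induced by the VLA-4 ligand LDV present at three times its Kd; 0% = LDV ligand with antibody and no compound and 100% = antibody without LDV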); settings: HUTS-21 LIBS mAb binding, at 6.7 µM, stronger effect = higher value, binding induced by LDV ligand
[8] = superoxide lowering in aged yeast cells, pilot screen, validation compound set (AID 2706;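 active = superoxide response below 65% of plate, a cut near 3 SD across the whole screen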;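 note: yeast exposed to compound for one week at 30 degrees C before staining; 100% = mean of all compound wells on the same plate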); settings: S. cerevisiae aging, superoxide DHE fluorescence; at 10 µM; stronger effect = lower value
[9] = molecular target: Beta-adrenergic receptor kinase 1 (Homo sapiens) (UniProt P25098); assay: GRK2 binders displacing RNA aptamer, biochemical, validation, human GRK2, bead flow cytometry (AID 488806;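 active = aptamer binding inhibition above 30%, about 3 SD of noise from non-fluorescent compounds; inactive = inhibition at or below 30%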); settings: bead-bound GRK2, FAM-aptamer displacement, at 10 µM, stronger effect = higher value
[10] = molecular target: Beta-2 adrenergic receptor (Homo sapiens) (UniProt P07550); assay: beta2AR agonists driving receptor internalization, pilot screen, cell-based, FAP fluorogen, flow cytometry, validation set (AID 504459;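 active = percent response above 42, roughly 3 SD of non-fluorescent test compounds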;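 note: agonist-driven loss of surface beta2AR via internalization measured by FAP dye flow cytometry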); settings: Am2.2-beta2AR cells, FAP surface receptor flow cytometry; at 10 µM; stronger effect = higher value
[11] = molecular target: AP-2 complex subunit beta (Homo sapiens) (UniProt P63010); assay: inhibitors of arrestin peptide binding to AP2, pilot screen, biochemical, validation set, GST-AP2 beads, flow cytometry (AID 504541;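 active = inhibition above 54%, about 3 SD of non-fluorescent compounds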;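 note: AP2 carries R879A mutation and is captured from E. coli lysate; bead-bound FITC arrestin peptide fluorescence measuring arrestin peptide binding to AP2; 0% = DMSO wells and 100% = excess unlabeled arrestin peptide control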); settings: FITC arrestin peptide, at 10 µM, stronger effect = higher value, AP2 beta2 appendage fragment, R879A mutant
[12] = yeast V-ATPase proton transport modulators, S. cerevisiae, pHLuorin, HTS validation (AID 504600; in the data active = response above about 15%;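 note: plate controls were DMSO for no effect and reference compound for full effect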); settings: S. cerevisiae pHLuorin cytosolic pH, at 10 µM, stronger effect = higher value
[13] = test system: anti-desmoglein-3 scFv antibody binding to human DSG3; assay: inhibitors of anti-DSG3 scFv binding to DSG3, pilot screen, biochemical, validation compound set, bead-based, flow cytometry (AID 588368;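 active = binding below the plate cutoff, the plate median minus 3 SD, with a reading above zero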;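 note: signal is the median channel fluorescence of bead-bound GFP antibody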); settings: Protein G beads, DSG3-Fc, scFv-GFP binding, at 10 µM, stronger effect = lower value
[14] = inhibitors of fungal efflux pumps CDR1, CDR2, MDR1, pilot screen, validation compound set, multiplex, phenotypic (AID 588506;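 active = efflux inhibition above 0.42, the validation set average plus 4 SD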;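 note: Nile Red retained in cells so higher fluorescence means more efflux inhibition; 0 = negative control wells and 1 = enniatin B 25 µM full block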); settings: S. cerevisiae pump-expressing triplex, Nile Red efflux flow cytometry; at 10 µM; stronger effect = higher value; the pumps come from Candida albicans
[15] = molecular target: ATP-binding cassette sub-family B member 6 (Homo sapiens) (UniProt Q9NP58); assay: ABCB6 transporter inhibitors, pilot screen, K562-ABCB6 cells, flow cytometry, validation set (AID 588550;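 active = inhibition above the screen-wide mean plus 3 SD, about 51%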;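 note: 0% = DMSO wells and 100% = benzethonium chloride 70 µM positive control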); settings: K562-ABCB6 porphyrin accumulation, 1 h, at 10 µM, stronger effect = higher value
[16] = promoters of myeloid differentiation in arrested cells, primary screen, cell-based, GFP/MAC1 double positive, flow cytometry, validation set (AID 588685;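 active = differentiation response of at least 50%, scaled between solvent and reference control, from cells with both markers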;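 note: compound exposure lasts four days before antibody staining and flow analysis; 0% = DMSO wells and 100% = 5 µM fulvestrant positive control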); settings: ER-HoxA9 marrow cells, stronger effect = higher value, normalized: vehicle 0, fulvestrant 100

Chain of AP-2 complex subunit beta (Homo sapiens) (P63010 whole entry, looked up, the tested form may be a part, one chain of several): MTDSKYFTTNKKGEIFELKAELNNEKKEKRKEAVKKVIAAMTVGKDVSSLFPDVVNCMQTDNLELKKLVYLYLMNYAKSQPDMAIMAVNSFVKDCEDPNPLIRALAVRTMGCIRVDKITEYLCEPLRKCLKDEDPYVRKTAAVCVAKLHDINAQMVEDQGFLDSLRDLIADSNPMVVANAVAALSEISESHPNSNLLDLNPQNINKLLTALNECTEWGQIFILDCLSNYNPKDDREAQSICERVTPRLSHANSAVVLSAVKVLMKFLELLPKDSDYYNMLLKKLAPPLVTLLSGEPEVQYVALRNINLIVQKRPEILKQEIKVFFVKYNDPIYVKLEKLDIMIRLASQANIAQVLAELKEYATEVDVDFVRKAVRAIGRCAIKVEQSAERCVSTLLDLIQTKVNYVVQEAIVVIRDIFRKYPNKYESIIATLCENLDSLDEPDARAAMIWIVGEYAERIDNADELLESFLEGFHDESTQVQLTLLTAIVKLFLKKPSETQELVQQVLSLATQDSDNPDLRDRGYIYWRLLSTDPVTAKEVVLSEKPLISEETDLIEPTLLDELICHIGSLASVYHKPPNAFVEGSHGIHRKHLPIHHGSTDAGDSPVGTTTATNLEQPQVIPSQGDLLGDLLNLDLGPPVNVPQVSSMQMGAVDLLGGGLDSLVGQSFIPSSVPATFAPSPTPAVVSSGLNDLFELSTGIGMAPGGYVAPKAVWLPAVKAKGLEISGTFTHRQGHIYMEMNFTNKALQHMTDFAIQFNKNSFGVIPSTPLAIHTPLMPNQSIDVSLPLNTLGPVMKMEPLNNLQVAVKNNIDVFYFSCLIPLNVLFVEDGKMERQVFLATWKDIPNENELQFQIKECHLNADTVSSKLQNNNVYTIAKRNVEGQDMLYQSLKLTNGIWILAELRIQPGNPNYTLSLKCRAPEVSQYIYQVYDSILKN
Chain of Integrin beta-1 (Homo sapiens) + Integrin alpha-4 (Homo sapiens) (P05556 whole entry, looked up): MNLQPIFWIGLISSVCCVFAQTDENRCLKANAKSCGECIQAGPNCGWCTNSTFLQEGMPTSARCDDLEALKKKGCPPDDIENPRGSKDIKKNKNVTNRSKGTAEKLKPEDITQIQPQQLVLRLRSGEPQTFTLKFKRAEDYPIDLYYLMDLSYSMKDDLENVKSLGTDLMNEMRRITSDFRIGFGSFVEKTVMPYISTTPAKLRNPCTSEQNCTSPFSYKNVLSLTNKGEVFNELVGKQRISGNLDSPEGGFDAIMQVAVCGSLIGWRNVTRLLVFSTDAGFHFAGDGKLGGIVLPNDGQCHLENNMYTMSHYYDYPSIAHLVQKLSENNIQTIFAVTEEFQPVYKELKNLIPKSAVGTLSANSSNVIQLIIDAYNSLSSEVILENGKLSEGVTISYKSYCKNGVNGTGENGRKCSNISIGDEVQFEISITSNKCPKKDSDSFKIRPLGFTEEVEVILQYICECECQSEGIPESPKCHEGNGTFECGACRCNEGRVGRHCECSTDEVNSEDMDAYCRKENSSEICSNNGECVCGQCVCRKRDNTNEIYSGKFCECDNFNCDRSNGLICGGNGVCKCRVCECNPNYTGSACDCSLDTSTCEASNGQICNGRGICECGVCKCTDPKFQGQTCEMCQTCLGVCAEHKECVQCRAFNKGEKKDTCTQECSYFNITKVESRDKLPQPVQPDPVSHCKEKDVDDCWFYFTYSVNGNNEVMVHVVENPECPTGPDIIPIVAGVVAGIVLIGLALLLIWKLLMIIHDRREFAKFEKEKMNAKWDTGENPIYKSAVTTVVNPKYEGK
Chain of Integrin beta-1 (Homo sapiens) + Integrin alpha-4 (Homo sapiens) (P13612 whole entry, looked up): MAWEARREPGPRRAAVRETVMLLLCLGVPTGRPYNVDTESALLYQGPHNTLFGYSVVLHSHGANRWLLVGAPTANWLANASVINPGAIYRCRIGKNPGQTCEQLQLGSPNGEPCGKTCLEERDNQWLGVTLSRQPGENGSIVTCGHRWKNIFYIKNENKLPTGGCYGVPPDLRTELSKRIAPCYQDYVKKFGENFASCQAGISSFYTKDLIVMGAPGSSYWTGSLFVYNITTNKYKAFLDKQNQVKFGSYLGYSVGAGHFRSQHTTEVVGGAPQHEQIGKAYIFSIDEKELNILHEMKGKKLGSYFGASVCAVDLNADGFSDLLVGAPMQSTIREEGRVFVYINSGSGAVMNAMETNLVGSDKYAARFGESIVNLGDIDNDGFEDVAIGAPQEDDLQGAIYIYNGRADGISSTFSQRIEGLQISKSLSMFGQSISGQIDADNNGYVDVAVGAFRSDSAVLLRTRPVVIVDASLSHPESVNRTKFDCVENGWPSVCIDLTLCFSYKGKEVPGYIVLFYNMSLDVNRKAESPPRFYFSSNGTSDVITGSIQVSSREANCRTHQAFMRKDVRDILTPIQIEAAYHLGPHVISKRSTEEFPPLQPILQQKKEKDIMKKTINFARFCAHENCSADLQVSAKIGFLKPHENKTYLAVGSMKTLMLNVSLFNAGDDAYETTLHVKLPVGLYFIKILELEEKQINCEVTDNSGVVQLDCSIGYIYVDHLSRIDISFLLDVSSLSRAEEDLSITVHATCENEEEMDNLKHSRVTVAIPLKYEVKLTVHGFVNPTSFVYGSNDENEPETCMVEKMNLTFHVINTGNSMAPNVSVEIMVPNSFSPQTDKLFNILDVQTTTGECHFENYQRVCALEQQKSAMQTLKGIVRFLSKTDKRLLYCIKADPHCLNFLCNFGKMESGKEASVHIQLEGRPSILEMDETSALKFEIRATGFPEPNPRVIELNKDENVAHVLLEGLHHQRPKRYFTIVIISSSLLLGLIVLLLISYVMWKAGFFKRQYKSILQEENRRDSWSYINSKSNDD
Chain of ATP-binding cassette sub-family B member 6 (Homo sapiens) (Q9NP58 whole entry, looked up): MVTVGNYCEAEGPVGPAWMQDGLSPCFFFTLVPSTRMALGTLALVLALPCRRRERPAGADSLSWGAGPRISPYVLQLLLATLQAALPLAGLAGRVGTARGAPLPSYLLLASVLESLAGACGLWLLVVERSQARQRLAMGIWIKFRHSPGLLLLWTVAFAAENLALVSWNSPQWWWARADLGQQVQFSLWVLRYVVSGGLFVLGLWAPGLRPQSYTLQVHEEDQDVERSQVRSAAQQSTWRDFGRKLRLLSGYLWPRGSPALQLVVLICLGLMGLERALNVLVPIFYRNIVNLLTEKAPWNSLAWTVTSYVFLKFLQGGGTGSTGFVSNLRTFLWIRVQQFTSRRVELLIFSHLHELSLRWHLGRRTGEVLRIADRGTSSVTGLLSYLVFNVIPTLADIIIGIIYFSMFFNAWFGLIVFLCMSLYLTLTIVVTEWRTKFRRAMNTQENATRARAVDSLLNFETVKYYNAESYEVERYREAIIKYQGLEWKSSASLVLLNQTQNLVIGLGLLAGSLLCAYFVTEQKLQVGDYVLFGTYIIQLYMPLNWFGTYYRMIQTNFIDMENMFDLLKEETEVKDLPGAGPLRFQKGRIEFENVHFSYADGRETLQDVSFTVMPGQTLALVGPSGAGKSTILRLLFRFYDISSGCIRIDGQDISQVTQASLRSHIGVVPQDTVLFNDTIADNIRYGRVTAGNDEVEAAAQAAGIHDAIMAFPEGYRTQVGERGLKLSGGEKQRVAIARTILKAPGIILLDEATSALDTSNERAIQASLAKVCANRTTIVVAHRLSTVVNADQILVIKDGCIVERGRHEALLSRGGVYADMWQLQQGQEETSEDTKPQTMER
Chain of Beta-2 adrenergic receptor (Homo sapiens) (P07550 whole entry, looked up): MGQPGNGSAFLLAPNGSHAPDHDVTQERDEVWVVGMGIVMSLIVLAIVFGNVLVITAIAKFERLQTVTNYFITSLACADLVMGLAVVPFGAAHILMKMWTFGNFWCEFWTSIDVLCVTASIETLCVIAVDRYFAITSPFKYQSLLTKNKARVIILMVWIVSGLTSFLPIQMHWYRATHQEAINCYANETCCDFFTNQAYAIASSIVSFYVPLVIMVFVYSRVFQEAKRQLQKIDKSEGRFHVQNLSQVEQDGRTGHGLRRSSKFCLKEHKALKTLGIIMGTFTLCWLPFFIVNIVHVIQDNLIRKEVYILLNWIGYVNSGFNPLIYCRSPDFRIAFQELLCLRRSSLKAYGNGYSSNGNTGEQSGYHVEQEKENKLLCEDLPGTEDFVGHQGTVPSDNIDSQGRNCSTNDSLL
Chain of Beta-adrenergic receptor kinase 1 (Homo sapiens) (P25098 whole entry, looked up): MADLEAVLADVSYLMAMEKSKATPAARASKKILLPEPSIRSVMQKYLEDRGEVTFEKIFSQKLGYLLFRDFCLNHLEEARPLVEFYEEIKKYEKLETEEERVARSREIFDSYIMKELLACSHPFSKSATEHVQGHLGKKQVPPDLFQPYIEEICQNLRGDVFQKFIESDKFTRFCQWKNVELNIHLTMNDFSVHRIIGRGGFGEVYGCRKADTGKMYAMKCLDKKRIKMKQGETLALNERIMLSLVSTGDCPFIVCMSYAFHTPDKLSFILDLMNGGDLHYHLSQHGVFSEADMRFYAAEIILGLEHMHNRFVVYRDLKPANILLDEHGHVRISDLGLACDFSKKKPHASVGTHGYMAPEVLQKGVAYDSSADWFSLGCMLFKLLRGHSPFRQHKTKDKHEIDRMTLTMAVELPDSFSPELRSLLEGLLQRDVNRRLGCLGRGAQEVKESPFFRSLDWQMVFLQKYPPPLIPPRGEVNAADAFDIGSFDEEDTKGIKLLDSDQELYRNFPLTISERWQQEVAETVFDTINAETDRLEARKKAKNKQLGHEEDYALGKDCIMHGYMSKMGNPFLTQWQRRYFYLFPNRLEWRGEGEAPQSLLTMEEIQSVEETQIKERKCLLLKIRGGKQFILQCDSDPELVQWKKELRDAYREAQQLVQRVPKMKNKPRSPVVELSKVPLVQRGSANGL

SMILES	percent of DMSO control GFP [1]	GFP response vs DMSO [2]	percent response of DMSO control [3]	GFP response vs DMSO [4]	GFP response, % of DMSO [5]	double positive events [6] [%]	vesicle binding response [6]	inhibition [7]	superoxide response (% of plate) [8]	aptamer binding inhibition [9]	response [10]	inhibition [11]	response [12]	binding (% of control) [13]	efflux inhibition (fraction of control) [14]	inhibition [15]	differentiation response [16]
O=C(COc1ccc2c(-c3ccccc3)cc(=O)oc2c1)NCc1cccs1	97.5% (inactive)	96.6% (inactive)	85.4% (inactive)	102% (inactive)	102% (inactive)	64.6	214% (inactive)	-3.67% (inactive)	92.2% (inactive)	-2% (inactive)	-25.8% (inactive)	26.5% (inactive)	-7% (inactive)	102% (inactive)	0.12 (inactive)	14% (inactive)	6.83% (inactive)
COc1cccc(N2C(=O)CC(c3c[nH]c4ccccc34)C2=O)c1 (stereo not given)	108% (inactive)	103% (inactive)	110% (inactive)	106% (inactive)	97.1% (inactive)	61.9	159% (inactive)	-42.6% (inactive)	95.3% (inactive)	1% (inactive)	12% (inactive)	10% (inactive)	-0.64% (inactive)	105% (inactive)	0 (inactive)	-26% (inactive)	-13.3% (inactive)
COc1cccc(OCC(O)CO)c1 (stereo not given)	97.6% (inactive)	91.9% (inactive)	107% (inactive)	78.6% (inactive)	91.6% (inactive)	58.2	160% (inactive)	0.94% (inactive)	94.9% (inactive)	4% (inactive)	3.25% (inactive)	11.4% (inactive)	-1.06% (inactive)	99.9% (inactive)	-0.1 (inactive)	1% (inactive)	-4% (inactive)
COc1ccc(N2C(=O)C3C(C2=O)C(C(=O)c2ccccc2)N2CCCC32)cc1 (stereo not given)	98.6% (inactive)	107% (inactive)	84.4% (inactive)	122% (inactive)	95.7% (inactive)	61.2	241% (inactive)	-20.9% (inactive)	102% (inactive)	5% (inactive)	37.4% (inactive)	4.51% (inactive)	-0.56% (inactive)	100% (inactive)	-0.24 (inactive)	-7% (inactive)	12% (inactive)
CC(=O)Nc1nnc(S(N)(=O)=O)s1	102% (inactive)	95.1% (inactive)	116% (inactive)	88.1% (inactive)	102% (inactive)	62.4	1080% (inactive)	17.2% (inactive)	111% (inactive)	5% (inactive)	-4.02% (inactive)	-5.06% (inactive)	0.12% (inactive)	102% (inactive)	0.05 (inactive)	16% (inactive)	6.11% (inactive)
COC(=O)c1ccc(NC(=O)c2ccccc2SC)cc1	97.8% (inactive)	104% (inactive)	102% (inactive)	106% (inactive)	91.8% (inactive)	58.4	132% (inactive)	1.62% (inactive)	109% (inactive)	2% (inactive)	1.63% (inactive)	18.8% (inactive)	-1.67% (inactive)	99% (inactive)	-0.26 (inactive)	1% (inactive)	5.13% (inactive)
NC(=O)C1CCCNC1 (stereo not given)	106% (inactive)	98.7% (inactive)	109% (inactive)	98% (inactive)	105% (inactive)	75.5	302% (inactive)	1.59% (inactive)	104% (inactive)	-2% (inactive)	7.03% (inactive)	0.42% (inactive)	-3.07% (inactive)	103% (inactive)	0.11 (inactive)	10% (inactive)	8.59% (inactive)
CC(C)CCc1noc(CN2CCC(CCN3CCCC3=O)CC2)n1	98.3% (inactive)	101% (inactive)	105% (inactive)	99.1% (inactive)	102% (inactive)	62.1	188% (inactive)	23% (inactive)	97.3% (inactive)	-3% (inactive)	-4.37% (inactive)	32.4% (inactive)	-4.25% (inactive)	95.1% (inactive)	-0.39 (inactive)	-3% (inactive)	-13.3% (inactive)
CCOC(=O)c1cccc(P(C)(C)=O)c1	103% (inactive)	97.2% (inactive)	114% (inactive)	90.1% (inactive)	104% (inactive)	62	67.6% (inactive)	5.77% (inactive)	109% (inactive)	3% (inactive)	-6.13% (inactive)	-7.26% (inactive)	-2.31% (inactive)	95.8% (inactive)	-0.04 (inactive)	-7% (inactive)	6.11% (inactive)
Cc1ccc(N2C(=O)c3ccccc3C2=O)cc1C	105% (inactive)	104% (inactive)	107% (inactive)	99.1% (inactive)	94.8% (inactive)	63.4	121% (inactive)	6.95% (inactive)	99.1% (inactive)	3% (inactive)	-0.69% (inactive)	-6.64% (inactive)	0.36% (inactive)	101% (inactive)	0.24 (inactive)	0% (inactive)	-3.11% (inactive)
